# From article PMC8384837, “Expanding the binding specificity for RNA recognition by a PUF domain”
# Molecular target: T1, PUM1 PUF domain R6-AFE (Homo sapiens, UniProt Q14671 828-1176, N1043A;Y1044F;Q1047E)
# T1 sequence: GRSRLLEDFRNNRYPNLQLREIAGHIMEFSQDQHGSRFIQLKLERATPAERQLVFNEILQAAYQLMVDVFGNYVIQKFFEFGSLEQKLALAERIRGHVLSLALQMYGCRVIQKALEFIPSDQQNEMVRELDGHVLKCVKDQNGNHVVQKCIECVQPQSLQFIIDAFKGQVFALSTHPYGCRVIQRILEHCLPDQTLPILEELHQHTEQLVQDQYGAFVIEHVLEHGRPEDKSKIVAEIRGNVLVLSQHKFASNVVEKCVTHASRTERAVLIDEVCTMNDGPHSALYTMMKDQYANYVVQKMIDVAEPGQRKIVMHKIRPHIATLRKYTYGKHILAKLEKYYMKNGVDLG
# Assay: yeast three-hybrid, YBZ-1, SC-Leu-His + 0.5 mM 3-AT, 4 days
# Conditions: tags: N-Gal4 AD-HA kept; label: inside an RPR1-promoter hybrid RNA with tandem MS2 sites; ssRNA
# In short: (§1)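 Sequencing with Illumina followed PCR amplification of the repeat regions from transformants grown four days on SC-Leu (input) or SC-Leu-His + 0.5 mM 3-AT (selection). The transformants were strain YBZ-1 with a LexA–MS2 coat fusion and a HIS3 reporter, carrying Pumilio-1 PUF domain libraries and matching RNA elements. The interaction score is the log change in variant frequency from input to selection, computed in log2 with a pseudocount of 1 for absent variants.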
row,Sequence,binding signal
1,GGCUAGAACUAGUGGAUCCCCCGGCGCCCGGCGGCUCGAGCCCGGGUAAGUGAAAAUAGUCUGCAUGCCGCCGGGCGCCAUGCCUGCAGGUCGACUCUAGAAAACAUG,3.96 log2 enrichment (interaction score)
2,GGCUAGAACUAGUGGAUCCCCCGGCGCCCGGCGGCUCGAGCCCGGGUAAGUGUAAAUAGUCUGCAUGCCGCCGGGCGCCAUGCCUGCAGGUCGACUCUAGAAAACAUG,1.28 log2 enrichment (interaction score)
3,GGCUAGAACUAGUGGAUCCCCCGGCGCCCGGCGGCUCGAGCCCGGGUAAGUGGAAAUAGUCUGCAUGCCGCCGGGCGCCAUGCCUGCAGGUCGACUCUAGAAAACAUG,3.97 log2 enrichment (interaction score)

# Molecular target: PUM1 PUF domain R5-KRQ (Homo sapiens, UniProt Q14671 828-1176, C1007K)
# Assay: as above
# Conditions: tags: N-Gal4 AD-HA kept; label: inside an RPR1-promoter hybrid RNA with tandem MS2 sites; ssRNA
# In short: as §1
row,Sequence,binding signal
1,GGCUAGAACUAGUGGAUCCCCCGGCGCCCGGCGGCUCGAGCCCGGGUAAGUGUCAAUAGUCUGCAUGCCGCCGGGCGCCAUGCCUGCAGGUCGACUCUAGAAAACAUG,5.21 log2 enrichment (interaction score)
2,GGCUAGAACUAGUGGAUCCCCCGGCGCCCGGCGGCUCGAGCCCGGGUAAGUGUAAAUAGUCUGCAUGCCGCCGGGCGCCAUGCCUGCAGGUCGACUCUAGAAAACAUG,2.89 log2 enrichment (interaction score)
3,GGCUAGAACUAGUGGAUCCCCCGGCGCCCGGCGGCUCGAGCCCGGGUAAGUGUGAAUAGUCUGCAUGCCGCCGGGCGCCAUGCCUGCAGGUCGACUCUAGAAAACAUG,0.49 log2 enrichment (interaction score)
